SARS PLP yeast = qHTS of Yeast-based Assay for SARS-CoV PLP. S. cerevisiae expressing SARS-CoV PLpro, growth rescue. Potency, µM (doses to about 32.9 µM), most hits filed as activators. actives 0.19% (n = 330,000); calls by dose curve; also: nearly all actives have a fitted effect of over 55% in size
AmpC inh detg = qHTS Inhibitors of AmpC Beta-Lactamase (assay with detergent); P00811; AmpC hydrolysis of nitrocefin, absorbance 480 nm, 0.01% Triton; actives 0.041% (n = 370,000); Potency, µM (titrated, usually from 114 µM), most hits filed as inhibitors; AID 485294, 2010; also: nearly all actives have a fitted effect of over 25% in size
Target sequence (P00811 whole entry, looked up): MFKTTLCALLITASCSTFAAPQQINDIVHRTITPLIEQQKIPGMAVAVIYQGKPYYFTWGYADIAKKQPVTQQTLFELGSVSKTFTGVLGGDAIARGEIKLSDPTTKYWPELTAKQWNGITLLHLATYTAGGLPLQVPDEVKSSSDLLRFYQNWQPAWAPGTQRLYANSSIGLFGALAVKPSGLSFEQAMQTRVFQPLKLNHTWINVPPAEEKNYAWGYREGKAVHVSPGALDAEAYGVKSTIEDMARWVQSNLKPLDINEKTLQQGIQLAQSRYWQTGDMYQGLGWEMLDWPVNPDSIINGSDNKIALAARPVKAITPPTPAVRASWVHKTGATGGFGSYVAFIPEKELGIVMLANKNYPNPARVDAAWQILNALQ
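AmpC (5.3 nM in the dispensed reagent) in 20 mM phosphate pH 7.0 with 0.01% (detergent screen) or 0.0001% Triton X-100 was preincubated with compounds for 15 min at room temperature. Nitrocefin was then added from an 800 uM solution, and hydrolysis was followed at 480 nm.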
AmpC no deterg = qHTS Inhibitors of AmpC Beta-Lactamase (assay without detergent); Potency, µM (titrated, usually from 57.1 µM), hits mostly inhibitors; P00811; actives 0.52% (n = 330,000); AmpC nitrocefin hydrolysis, absorbance 480 nm, 0.0001% Triton; also: nearly all actives have a fitted effect of over 20% in size
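AmpC (5.3 nM in the dispensed reagent) in 20 mM phosphate pH 7.0 with 0.01% (detergent screen) or 0.0001% Triton X-100 was preincubated with compounds for 15 min at room temperature. Nitrocefin was then added from an 800 uM solution, and hydrolysis was followed at 480 nm.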
Sm TGR block = qHTS Assay for the Inhibitors of Schistosoma Mansoni Peroxiredoxins; actives 3% (n = 360,000); Schistosoma mansoni thioredoxin glutathione reductase (TGR), Q962Y6; purified TGR, DTNB reduction, TNB absorbance 405 nm; Potency, µM (top dose mostly 114 µM), usual class: inhibitors; also: nearly all actives have a fitted effect of over 60% in size
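First, TGR (20 nM dispensed) and NADPH were mixed with compound. Second, a 15 min room-temperature incubation followed. Third, further NADPH and then DTNB were added to start the reaction. Finally, TNB absorbance was monitored kinetically.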
Pf growth 96h = Primary qHTS for delayed death inhibitors of the malarial parasite plastid, 96 hour incubation. Potency, µM (highest dose often 28.7 µM), most hits filed as inhibitors. actives 6.9% (n = 320,000). P. falciparum luciferase reporter growth, 96 h. AID 504834, 2011
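Parasite growth measured via integrated firefly luciferase reporter in P. falciparum. Infected erythrocytes at 2% hematocrit, 0.05% parasitemia final were treated 96 hours at 37 C under 5% CO2, and luminescence was read.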
Pf growth 48h = Primary qHTS for delayed death inhibitors of the malarial parasite plastid, 48 hour incubation | Potency, µM (top dose mostly 28.7 µM), most hits filed as inhibitors | P. falciparum luciferase growth in erythrocytes, 48 h | actives 5.9% (n = 310,000)
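Here the parasites carry a stable luciferase gene and grow inside erythrocytes in Albumax-based RPMI medium with compound for one erythrocytic cycle. Activity is scored as loss of luminescent signal.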
Of the large screens only hits and unclear results are named; the others gave an inactive call. This is a sample that favours compounds with a hit; in the whole collection about 12% have one here. Unless noted, calls follow the shape of the dose curve; as a rule, active = well fitted curve in the direction sought with a large enough effect; inconclusive = small, poorly fitted or top-dose-only effect, or another doubt; inactive = no such curve, though single readings can be large; an effect the other way counts as inactive or inconclusive.

O=C(c1cc2nc(-c3ccco3)cc(C(F)(F)F)n2n1)N1CCCCCC1	Sm TGR block 35.5µM, Pf growth 96h inconclusive, Pf growth 48h inconclusive
CCCOC(=O)Nc1ccc([As](=O)(O)O)cc1NC(=O)OCCC	Sm TGR block 13µM, Pf growth 96h inconclusive, Pf growth 48h inconclusive
Cc1ccccc1C(=O)Nc1nnc(S(=O)(=O)N2CCc3ccccc32)s1	none (no result: SARS PLP yeast, AmpC no deterg, Pf growth 96h, Pf growth 48h)
CCCCNC(=O)C(c1ccc(OCC(=O)OC)c(C(=O)OC)c1)N(CCc1ccccc1)C(=O)CCCCCN1C(=O)NC(c2ccc(-c3ccccc3)cc2)C(C(=O)OCc2ccccc2)=C1C (configuration not stated)	Pf growth 96h 2.1µM, Pf growth 48h 1.9µM
O=C1OC2(c3ccccc31)c1cc(I)c(O)c(I)c1Oc1c2cc(I)c(O)c1I	AmpC inh detg 50.1µM, AmpC no deterg 25.1µM, Sm TGR block 0.891µM, Pf growth 96h 8.28µM, Pf growth 48h 13.1µM
CN(C)CCCNc1c2ccccc2nc2ccccc12	Pf growth 48h 1µM
Cc1ccc(OCC(=O)N2CCCC(CCC(=O)N(C)CCc3ccccn3)C2)cc1 (configuration not stated)	none
Cc1cccc(N(C)c2nc3ccccc3c3nnc(C)n23)c1	none (no result: SARS PLP yeast, AmpC no deterg, Pf growth 96h, Pf growth 48h)
CC(C)C[C@@]12C(=O)N(c3cccc(Br)c3)C(=O)N1[C@H](c1ccc(F)cc1)[C@@H]1C(=O)N(C3CCCCC3)C(=O)[C@@H]12	Pf growth 96h inconclusive, Pf growth 48h 1.9µM
CN(c1ccc(F)cc1)S(=O)(=O)c1ccc(Cl)c(C(=O)NCC(c2ccco2)N2CCCCC2)c1 (configuration not stated)	AmpC inh detg inconclusive, Pf growth 96h inconclusive, Pf growth 48h inconclusive
O=[N+]([O-])c1ccc(-c2ccc(/C=N/Nc3nc(N4CCCC4)nc(N4CCCC4)n3)o2)cc1	Pf growth 96h inconclusive, Pf growth 48h inconclusive
COc1ccc([N+](=O)[O-])cc1/C=N/NC(=O)CNC(=O)c1cccc(F)c1	Pf growth 96h 1.9µM
CC1=NN(c2ccccc2)C(=O)/C1=C/C=C/c1ccccc1	Pf growth 96h inconclusive, Pf growth 48h inconclusive
O=C(CNS(=O)(=O)c1ccccc1F)OCC(=O)c1c[nH]c2ccccc12	none
CCCCN(C)CCNC(=O)Cn1c(=O)sc2ccccc21	AmpC inh detg inconclusive, Pf growth 96h 8.3µM (no result: Pf growth 48h)
Cc1ccc(S(=O)(=O)NCC(=O)NCC(=O)OC(C(=O)NC(N)=O)C(C)C)cc1C (configuration not stated)	Pf growth 96h inconclusive
Cn1cnc(S(=O)(=O)N2CCCC(C(=O)Nc3ccc(OC(F)(F)F)cc3)C2)c1 (configuration not stated)	none (no result: SARS PLP yeast, AmpC no deterg, Pf growth 96h, Pf growth 48h)
O=C(CN1C(=O)CCSc2ccccc21)N1CCC2(CC1)OCCO2	AmpC no deterg 0.28µM, Pf growth 96h inconclusive
CN1CCN(C(=O)c2ccc3c(c2)N(Cc2cccc(Cl)c2)C(=O)c2ccccc2S3(=O)=O)CC1	Pf growth 96h 12µM, Pf growth 48h inconclusive
COc1ccc(-n2cccc2C=O)cc1	none
O=C(NC1CC1)C1CC(=O)N(c2cccc(Cl)c2)C1 (configuration not stated)	Sm TGR block 7.08µM, Pf growth 96h inconclusive, Pf growth 48h 10.4µM
CCOC(=O)c1ccc(NC(=O)CSc2nc3c(c(=O)n2-c2ccccc2OC)SCC3)cc1	AmpC inh detg inconclusive, Pf growth 96h inconclusive
COc1ccccc1NS(=O)(=O)c1cccc(NC(=O)c2nn(C)c(=O)c3ccccc23)c1	Pf growth 96h 10µM, Pf growth 48h inconclusive
Cc1nc2sc(C(c3cccs3)N3CC(C)CC(C)C3)c(O)n2n1 (configuration not stated)	Pf growth 96h inconclusive, Pf growth 48h 6.6µM
COC(=O)c1sc(NC(=O)CSc2nnc(Cn3nnc4ccccc43)n2C)nc1C	Sm TGR block inconclusive, Pf growth 96h inconclusive
Cn1ccc(NC(=O)CCl)n1	Sm TGR block 14.1µM, Pf growth 48h inconclusive
Cc1ccc(Cn2c(-c3ccccc3)nc3ccccc32)cc1	none (no result: SARS PLP yeast, AmpC no deterg, Pf growth 96h, Pf growth 48h)
O=c1cc(-c2ccccc2Cl)oc2c([N+](=O)[O-])c(O)cc(O)c12	none
O=C(Cn1c(C(F)(F)F)nc2ccccc21)OCC(=O)c1c[nH]c2ccccc12	Pf growth 96h 4.1µM, Pf growth 48h 12µM
[O-][N+](=Nc1ccccc1)c1ccccc1	none (no result: SARS PLP yeast, AmpC inh detg, AmpC no deterg, Sm TGR block)
Cc1ccc(SC(=O)COc2ccccc2C)cc1	Sm TGR block 11µM (no result: Pf growth 48h)
Cn1c(Cc2ccccc2)[n+](C)c2ccccc21	Pf growth 96h inconclusive, Pf growth 48h inconclusive
COc1cccc(-c2c(-c3cc(OC)cc(OC)c3)n(C)c3ccc(-c4ccc5[nH]ccc5c4)cc23)c1	Pf growth 96h inconclusive, Pf growth 48h 5.9µM
CCCCOC(=O)c1ccc(NS(=O)(=O)c2c(C)nc3scc(C)n3c2=O)cc1	none (no result: SARS PLP yeast, AmpC no deterg, Pf growth 96h, Pf growth 48h)
O=C(NCC(c1cccs1)S(=O)(=O)c1cccs1)c1ccccc1 (configuration not stated)	Sm TGR block inconclusive (no result: SARS PLP yeast, AmpC no deterg, Pf growth 96h, Pf growth 48h)
COc1ccc(C2c3c(ncn(CCN4CCOCC4)c3=N)Oc3ccc4ccccc4c32)cc1OC (configuration not stated)	AmpC inh detg inconclusive, Pf growth 96h 0.586µM, Pf growth 48h 4.15µM
CCOC(=O)CNC(=O)CSc1nnc(-c2ccccc2)n1Cc1ccco1	Sm TGR block 20µM, Pf growth 96h 12µM
CCN(CC(=O)NC1CC1)S(=O)(=O)c1ccc(OC)cc1	Pf growth 96h inconclusive
CCCn1c(=O)c(C(=O)NCCc2ccccc2)c(O)c2ccccc21	Pf growth 96h 14.7µM
CCN(CC)S(=O)(=O)c1ccc(N=Cc2c(C)c(C#N)c(=O)n(C)c2O)cc1	none
Cc1noc2ncc(C(=O)c3cc(F)ccc3O)cc12	Pf growth 96h 8.3µM (no result: Pf growth 48h)
O=C(COc1ccc(F)cc1Cl)Nc1cccc(S(=O)(=O)N2CCCCCC2)c1	Pf growth 96h 13µM, Pf growth 48h inconclusive
Cc1cc(=S)nc(-c2ccccn2)[nH]1	SARS PLP yeast inconclusive, Pf growth 96h 3.7µM, Pf growth 48h 10µM
CSc1cccc(NC(=O)CSc2nc3ccccc3o2)c1	none
COCCn1c(C(=O)N2CCCC2)cc2c1C[C@H]1CN(C(=O)c3ccccc3)[C@@](Cc3ccc(F)cc3)(C(=O)OC)[C@@H]21	AmpC inh detg inconclusive, Pf growth 96h 4.65µM, Pf growth 48h 1.65µM
O=C(NCC(c1cccnc1)N1CCN(c2ccccc2)CC1)OCc1ccccc1 (configuration not stated)	AmpC inh detg inconclusive, Pf growth 48h 7.38µM
CCOC(=O)c1cc(CC)sc1NC(=O)COC(=O)c1ccccn1	AmpC inh detg inconclusive, Pf growth 48h inconclusive
CCOC(=O)c1c(NC(=O)CSc2nnnn2-c2ccccc2OCC)sc2c1CC(C)(C)NC2(C)C	AmpC inh detg inconclusive, AmpC no deterg inconclusive, Pf growth 96h 8.28µM, Pf growth 48h 10.4µM
COc1ccc(CCn2c(=N)c(C(=O)NC3CCCC3)cc3c(=O)n4ccccc4nc32)cc1	Pf growth 96h inconclusive, Pf growth 48h inconclusive
CC(C)C(=O)N1CCN(c2ccc(NC(=O)c3ccc([N+](=O)[O-])o3)cc2Cl)CC1	Pf growth 96h inconclusive
CCOc1ccc(CNC(=O)C2CCN(S(=O)(=O)c3cn(C)cn3)CC2)cc1	none (no result: SARS PLP yeast, AmpC no deterg, Pf growth 96h, Pf growth 48h)
COC(=O)[C@@]1(Cc2ccccc2)[C@H]2C(=O)N(C)C(=O)[C@H]2[C@H]2CN=C(SCc3ccccc3)N21	none (no result: AmpC inh detg, Sm TGR block, Pf growth 96h, Pf growth 48h)
Cn1nc(C(=O)NCc2ccco2)c2ccccc2c1=O	none
O=C(COc1ccc(Cl)cc1)NCc1nnc(SCC(=O)Nc2ccc(F)cc2F)o1	none

Source: PubChem
